The entries come from a sample that favours the strongest signals as a whole.
What was measured:
Assay in all cases: glycan array binding signal (z-score within array); higher = stronger binding
Settings in all cases: glycan notation: IUPAC condensed, linker removed
[1] = target: Fuc(a1-2)Gal(b1-4)[Fuc(a1-3)]GlcNAc(b1-3)[Neu5Ac(a2-6)Gal(b1-4)GlcNAc(b1-6)]Gal(b1-4)Glc
In short: (§1)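 Columns mapping to the same glycan were averaged after glycan names were converted to IUPAC-condensed notation. The data come from 3228 arrays in the Consortium for Functional Glycomics database, limited to those with an available protein sequence. Binding is reported as a within-array Z-score averaged across arrays of one protein sequence and across linkers.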

[2] = target: Fuc(a1-2)[Gal(a1-3)]Gal
In short: as §1

[3] = target: Fuc(a1-2)[GalNAc(a1-3)]Gal(b1-4)GlcNAc(b1-2)Man(a1-3)[Fuc(a1-2)[GalNAc(a1-3)]Gal(b1-4)GlcNAc(b1-2)Man(a1-6)]Man(b1-4)GlcNAc(b1-4)[Fuc(a1-6)]GlcNAc
In short: as §1

[4] = target: Fuc(a1-2)[GalNAc(a1-3)]Gal(b1-4)GlcNAc(b1-3)Gal(b1-4)GlcNAc(b1-3)Gal(b1-4)GlcNAc
In short: as §1

[5] = target: Fuc(a1-2)[GalNAc(a1-3)]Gal(b1-4)[Fuc(a1-3)]GlcNAc(b1-3)GalNAc
In short: as §1

[6] = target: Fuc(b1-3)GlcNAc
In short: as §1

[7] = target: Gal(a1-3)Gal(b1-4)GlcNAc(b1-3)GalNAc
In short: as §1

[8] = target: Gal(a1-6)Glc
In short: as §1

[9] = target: Gal(b1-3)GlcNAc(b1-2)[Gal(b1-3)GlcNAc(b1-6)]Man(a1-6)[Gal(b1-3)GlcNAc(b1-2)Man(a1-3)]Man(b1-4)GlcNAc(b1-4)GlcNAc
In short: as §1

[10] = target: Gal(b1-3)GlcNAc(b1-3)Gal(b1-3)GlcNAc
In short: as §1

[11] = target: Gal(b1-3)[Fuc(a1-4)]GlcNAc
In short: as §1

[12] = target: Gal(b1-3)[Fuc(a1-4)]GlcNAc(b1-3)Gal(b1-3)[Fuc(a1-4)]GlcNAc
In short: as §1

[13] = target: Gal(b1-3)[GlcNAc(b1-6)]GalNAc
In short: as §1

[14] = target: Gal(b1-4)GlcNAc
In short: as §1

[15] = target: Gal(b1-4)GlcNAc(b1-2)Man(a1-3)Man(b1-4)GlcNAc(b1-4)GlcNAc
In short: as §1

[16] = target: Gal(b1-4)GlcNAc(b1-2)[Gal(b1-4)GlcNAc(b1-6)]Man(a1-6)[GlcNAc(b1-4)][Gal(b1-4)GlcNAc(b1-2)Man(a1-3)]Man(b1-4)GlcNAc(b1-4)GlcNAc
In short: as §1

[17] = target: Gal(b1-4)GlcNAc(b1-3)[Fuc(a1-3)GlcNAc(b1-6)]Gal(b1-4)Glc
In short: as §1

[18] = target: Gal(b1-4)GlcNAc(b1-3)[GlcNAc(b1-6)]Gal(b1-4)GlcNAc
In short: as §1

[19] = target: Gal3S6S(b1-4)GlcNAc
In short: as §1

[20] = target: Gal4S(b1-4)GlcNAc
In short: as §1

[21] = target: Gal4S6S(b1-4)GlcNAc
In short: as §1

[22] = target: Gal6S(b1-3)GlcNAc6S
In short: as §1

[23] = target: GalNAc(a1-3)GalNAc(a1-3)Gal(a1-4)Gal(b1-4)GlcNAc
In short: as §1

[24] = target: GalNAc(b1-3)Gal(a1-6)Gal(b1-4)Glc
In short: as §1

[25] = target: GalNAc(b1-4)GlcNAc(b1-2)Man(a1-3)[GalNAc(b1-4)GlcNAc(b1-2)Man(a1-6)]Man(b1-4)GlcNAc(b1-4)GlcNAc
In short: as §1

[26] = target: GalNAc6S(b1-4)GlcNAc
In short: as §1

[27] = target: Glc(a1-4)Glc(a1-4)Glc(a1-4)Glc
In short: as §1

[28] = target: GlcNAc(a1-3)Gal(b1-4)GlcNAc
In short: as §1

[29] = target: GlcNAc(a1-4)Gal(b1-3)GlcNAc
In short: as §1

[30] = target: GlcNAc(a1-4)Gal(b1-4)GlcNAc
In short: as §1

[31] = target: GlcNAc(a1-4)Gal(b1-4)GlcNAc(b1-3)Gal(b1-4)GlcNAc(b1-3)Gal(b1-4)GlcNAc
In short: as §1

[32] = target: GlcNAc(b1-2)Man(a1-3)[GlcNAc(b1-4)][GlcNAc(b1-2)Man(a1-6)]Man(b1-4)GlcNAc(b1-4)[Fuc(a1-6)]GlcNAc
In short: as §1

[33] = target: GlcNAc(b1-2)[GlcNAc(b1-4)]Man(a1-3)[GlcNAc(b1-4)][GlcNAc(b1-2)Man(a1-6)]Man(b1-4)GlcNAc(b1-4)GlcNAc
In short: as §1

[34] = target: GlcNAc(b1-3)Gal(b1-4)GlcNAc(b1-2)[GlcNAc(b1-3)Gal(b1-4)GlcNAc(b1-6)]Man(a1-6)[GlcNAc(b1-3)Gal(b1-4)GlcNAc(b1-2)Man(a1-3)]Man(b1-4)GlcNAc(b1-4)GlcNAc
In short: as §1

[35] = target: GlcNAc(b1-3)Man
In short: as §1

[36] = target: GlcNAc(b1-4)GlcNAc(b1-4)GlcNAc(b1-4)GlcNAc(b1-4)GlcNAc(b1-4)GlcNAc
In short: as §1

[37] = target: GlcNAc(b1-6)Gal(b1-4)GlcNAc
In short: as §1

[38] = target: Man(a1-3)[Man(a1-6)]Man(b1-4)GlcNAc(b1-4)GlcNAc
In short: as §1

[39] = target: Neu5Ac(a2-3)Gal(b1-3)[Fuc(a1-4)]GlcNAc(b1-3)Gal(b1-3)[Fuc(a1-4)]GlcNAc
In short: as §1

[40] = target: Neu5Ac(a2-3)Gal(b1-4)GlcNAc(b1-2)Man(a1-3)[Neu5Ac(a2-3)Gal(b1-4)GlcNAc(b1-2)Man(a1-6)]Man(b1-4)GlcNAc(b1-4)[Fuc(a1-6)]GlcNAc
In short: as §1

[41] = target: Neu5Ac(a2-3)Gal(b1-4)GlcNAc(b1-3)Gal(b1-3)GlcNAc
In short: as §1

[42] = target: Neu5Ac(a2-3)Gal(b1-4)GlcNAc(b1-3)GalNAc
In short: as §1

[43] = target: Neu5Ac(a2-3)Gal(b1-4)GlcNAc(b1-6)GalNAc
In short: as §1

[44] = target: Neu5Ac(a2-3)Gal(b1-4)[Fuc(a1-3)]GlcNAc(b1-3)GalNAc
In short: as §1

[45] = target: Neu5Ac(a2-3)Gal6S(b1-4)GlcNAc
In short: as §1

[46] = target: Neu5Ac(a2-6)Gal(b1-4)GlcNAc(b1-2)Man(a1-3)[GlcNAc(b1-2)Man(a1-6)]Man(b1-4)GlcNAc(b1-4)GlcNAc
In short: as §1

[47] = target: Neu5Ac(a2-6)Gal(b1-4)GlcNAc(b1-2)Man(a1-6)[Man(a1-3)]Man(b1-4)GlcNAc(b1-4)GlcNAc
In short: as §1

[48] = target: Neu5Ac(a2-6)Gal(b1-4)GlcNAc(b1-3)Gal(b1-4)GlcNAc(b1-3)GalNAc
In short: as §1

[49] = target: Neu5Ac(a2-6)Gal(b1-4)GlcNAc(b1-3)Gal(b1-4)[Fuc(a1-3)]GlcNAc(b1-3)Gal(b1-4)[Fuc(a1-3)]GlcNAc
In short: as §1

[50] = target: Neu5Ac(a2-6)GalNAc
In short: as §1

[51] = target: Neu5Ac(a2-6)GalNAc(b1-4)GlcNAc
In short: as §1

[52] = target: Neu5Ac(a2-8)Neu5Ac(a2-8)Neu5Ac(a2-3)[Gal(b1-3)GalNAc(b1-4)]Gal(b1-4)Glc
In short: as §1

[53] = target: Neu5Ac(a2-8)Neu5Ac(a2-8)Neu5Ac(a2-8)Neu5Ac(a2-3)[GalNAc(b1-4)]Gal(b1-4)Glc
In short: as §1

[54] = target: Neu5Gc(a2-6)GalNAc
In short: as §1

B1: Clrb (Mus musculus) (protein)
chain: ITGATKTEQIPVNKTYAACPQNWIGVENKCFYFSEYPSNWTFAQAFCMAQEAQLARFDNQDELNFLMRYKANFDSWIGLHRESSEHPWKWTDNTEYNNTIPIRGEERFAYLNNNGISSTRIYSLRMWICSKLNSYSLHCQTPFFPSGTKHHHHHHHHG
What does the source list for B1?
glycan array binding signal (z-score) [1]: -0.359; glycan array binding signal (z-score) [2]: -0.293; glycan array binding signal (z-score) [3]: -0.417; glycan array binding signal (z-score) [4]: -0.215; glycan array binding signal (z-score) [5]: -0.299; glycan array binding signal (z-score) [6]: -0.294; glycan array binding signal (z-score) [7]: -0.505; glycan array binding signal (z-score) [8]: -0.176; glycan array binding signal (z-score) [9]: -0.249; glycan array binding signal (z-score) [10]: -0.431; glycan array binding signal (z-score) [11]: -0.303; glycan array binding signal (z-score) [12]: -0.404; glycan array binding signal (z-score) [13]: -0.186; glycan array binding signal (z-score) [14]: -0.146; glycan array binding signal (z-score) [15]: -0.355; glycan array binding signal (z-score) [16]: -0.157; glycan array binding signal (z-score) [17]: -0.386; glycan array binding signal (z-score) [18]: 5.13; glycan array binding signal (z-score) [19]: -0.099; glycan array binding signal (z-score) [20]: -0.31; glycan array binding signal (z-score) [21]: -0.101; glycan array binding signal (z-score) [22]: -0.357; glycan array binding signal (z-score) [23]: -0.541; glycan array binding signal (z-score) [24]: -0.023; glycan array binding signal (z-score) [25]: 4.64; glycan array binding signal (z-score) [26]: 4.38; glycan array binding signal (z-score) [27]: -0.498; glycan array binding signal (z-score) [28]: 5.77; glycan array binding signal (z-score) [29]: 3.81; glycan array binding signal (z-score) [30]: 4.2; glycan array binding signal (z-score) [31]: 5.29; glycan array binding signal (z-score) [32]: 4.51; glycan array binding signal (z-score) [33]: 4.02; glycan array binding signal (z-score) [34]: 0.54; glycan array binding signal (z-score) [35]: -0.377; glycan array binding signal (z-score) [36]: 7.67; glycan array binding signal (z-score) [37]: 1.87; glycan array binding signal (z-score) [38]: -0.297; glycan array binding signal (z-score) [39]: -0.359; glycan array binding signal (z-score) [40]: -0.226; glycan array binding signal (z-score) [41]: -0.383; glycan array binding signal (z-score) [42]: -0.44; glycan array binding signal (z-score) [43]: -0.392; glycan array binding signal (z-score) [44]: -0.205; glycan array binding signal (z-score) [45]: -0.365; glycan array binding signal (z-score) [46]: -0.472; glycan array binding signal (z-score) [47]: -0.503; glycan array binding signal (z-score) [48]: -0.628; glycan array binding signal (z-score) [49]: -0.211; glycan array binding signal (z-score) [50]: -0.508; glycan array binding signal (z-score) [51]: 4.69; glycan array binding signal (z-score) [52]: -0.421; glycan array binding signal (z-score) [53]: -0.449; glycan array binding signal (z-score) [54]: -0.377

— the supplement of paper PMC8728848
